# Measurements from PubChem BioAssay (EPA / NIEHS).
# “And” between values parts separate entries of the source, which are not always exact repeats. Equal values may be shown once. Where a structure was tested more than once in an assay, its records may differ in their call. The source made the active and inactive calls. The calls were made as follows: active = hit-call score of the fitted dose curve at least 0.9, where 1 is the maximum; inactive = score below 0.9.
# Tests used:
# [1] = APR_HepG2_P-H2AX_72hr: Apredica 72-hour HepG2 Assay for H2AX Phosphorylation (AID 2282916); details: imaging, actives raise or lower the signal;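 also: phospho-histone H2A.x immunostain intensity per cell marking DNA damage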
# Outline: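 HepG2; cpd 0.39–200 uM ×10 conc, duplicates; 0.5% DMSO; 72 hr. Fix 3.7% formaldehyde 30 min RT, 0.5% Triton X-100 10 min. Anti-phospho-H2A.x 1:200 + Hoechst 2 ug/mL, 60 min RT; ArrayScan imaging.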
# [2] = APR_HepG2_MitoMembPot_72hr: Apredica 72-hour HepG2 Assay for Mitochondrial Membrane Potential (AID 2282917); details: imaging, actives raise or lower the signal
# Outline: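 HepG2 cells exposed 72 h to compounds at 0.39–200 uM (0.5% v/v DMSO, duplicates); MitoTracker Red CMXRos 250 nM loaded 30 min before 3.7% formaldehyde fixation, imaged by HCS fluorescence. Bidirectional fit versus DMSO.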
# [3] = APR_HepG2_MitoticArrest_72hr: Apredica 72-hour HepG2 Assay for Mitotic Arrest (AID 2282918); details: high-content imaging, actives raise or lower the signal
# Outline: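 HepG2, 72 hr exposure, 0.39–200 uM in duplicate, 0.5% v/v DMSO final. Formaldehyde-fixed, Triton-permeabilized, anti-phospho-histone H3/FITC plus Hoechst. ArrayScan imaging at 20x; curves fit bidirectionally against DMSO baseline.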
# [4] = APR_HepG2_MicrotubuleCSK_72hr: Apredica 72-hour HepG2 Assay for Microtubule CSK Stabilty (AID 2282919); details: HepG2 microtubule cytoskeleton, high-content imaging, actives raise or lower the signal
# Outline: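 HepG2 human liver cells were dosed for 72 h at ten concentrations from 0.39 to 200 uM in duplicate (0.5% v/v DMSO final). Fixed, permeabilized cells were immunostained for alpha-tubulin (Cy5) with a Hoechst counterstain and imaged at 20x.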
# [5] = APR_HepG2_P-H2AX_24hr: Apredica 24-hour HepG2 Assay for H2AX Phosphorylation (AID 2282920); details: high-content imaging, actives raise or lower the signal
# Outline: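 HCS fluorescence imaging of phospho-H2A.x immunostain (with Hoechst 33342 nuclear counterstain) in HepG2 after 24 hr compound exposure; 10 concentrations, 0.39–200 uM, duplicate wells, 0.5% v/v DMSO. Gain or loss of signal fitted relative to DMSO baseline.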
# [6] = APR_HepG2_StressKinase_72hr: Apredica 72-hour HepG2 Assay for Stress Kinase (AID 2282921); details: HepG2 stress kinase (phospho-c-Jun) imaging, actives raise or lower the signal
# Outline: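 Dose 0.39–200 uM (10 pts, duplicate), 0.5% DMSO; 72 h; fix 3.7% formaldehyde 30 min RT; Triton permeabilize; anti-phospho-c-Jun/Cy3 + Hoechst 60 min RT; image 20x; fit gain/loss vs DMSO.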
# [7] = APR_HepG2_StressKinase_24hr: Apredica 24-hour HepG2 Assay for Stress Kinase (AID 2282922); details: HepG2 stress kinase (phospho-c-Jun) imaging, actives raise or lower the signal
# Outline: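 HepG2 cells exposed 24 hr to compound at 0.39–200 uM (10 concentrations, duplicate), 0.5% v/v DMSO final. Fixed in 3.7% formaldehyde, permeabilized with Triton X-100, immunolabeled for phospho-c-Jun with Hoechst 33342; HCS fluorescence imaging, bidirectional fit versus DMSO.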
# [8] = APR_HepG2_p53Act_72hr: Apredica 72-hour HepG2 Assay for p53 Activation (AID 2282923); details: high-content imaging, actives raise or lower the signal;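 also: average cellular p53 protein immunofluorescence intensity in HepG2 cells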
# Outline: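 10-pt conc. 0.39–200 uM, duplicate, 0.5% DMSO; 72 hr exposure; 3.7% formaldehyde fix, 0.5% Triton perm; sheep anti-p53/Cy5 + Hoechst; ArrayScan 20x, 6 images/well; gain/loss fit vs DMSO.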
# [9] = APR_HepG2_MitoMass_72hr: Apredica 72-hour HepG2 Assay for Mitochondrial Mass (AID 2282924); details: high-content imaging, actives raise or lower the signal;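 also: MitoTracker Red CMXRos stain intensity per cell imaged as mitochondrial mass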
# Outline: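 HepG2 cells were exposed for 72 hr to compounds at 0.39–200 uM (ten concentrations, duplicate, 0.5% v/v DMSO final). Live cells were stained with 250 nM MitoTracker Red CMXRos for 30 min, then fixed in 3.7% formaldehyde and imaged by HCS fluorescence.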
# [10] = APR_HepG2_NuclearSize_72hr: Apredica 72-hour HepG2 Assay for Nuclear Size (AID 2282925); details: high-content imaging, actives raise or lower the signal
# Outline: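 HepG2 cells were exposed to compounds at ten concentrations from 0.39 to 200 uM (duplicate, 0.5% DMSO final) for 72 hr. After fixation in 3.7% formaldehyde, nuclei were stained with Hoechst 33342 (2 ug/mL) and imaged at 20x.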
# [11] = ATG_CRE_CIS: Attagene CIS-FACTORIAL HepG2 Assay for human cAMP Responsive Element (CRE) binding protein 3 (AID 2282926); details: HepG2 CRE cis-reporter, Attagene multiplexed mRNA; actives raise or lower the signal
# Outline: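 Endogenous CRE-binding activity in HepG2 is reported through a cis-regulated transfected reporter. Following a day of exposure, mRNA levels are determined by reverse transcription PCR and fluorescent fragment analysis; fits run in both directions versus DMSO.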
# [12] = biological target: CCAAT/enhancer-binding protein beta (Homo sapiens) (UniProt P17676); experiment: ATG_C_EBP_CIS: Attagene CIS-FACTORIAL HepG2 Assay for human CCAAT/Enhancer Binding Protein (C/EBP) beta (AID 2282927); details: HepG2 Attagene cis-factorial transcription factor reporter; actives raise or lower the signal
# Outline: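 Chemical-treated HepG2 cells (24 h) bearing cis-regulated reporter constructs were processed for total RNA, then reverse transcription, PCR amplification, fluorescent primer extension and fragment analysis; gain- and loss-of-signal were fitted against DMSO.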
# [13] = ATG_CMV_CIS: Attagene CIS-FACTORIAL HepG2 Assay for human CMV (Internal Marker) (AID 2282928); details: HepG2 CMV promoter reporter, transcription factor profiling; actives raise or lower the signal;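 also: endpoint acts as a background internal control marker rather than a target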
# Outline: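 CMV internal-marker background readout in transiently transfected HepG2 cells bearing cis-regulated reporter units. Reporter mRNA is measured 24 h after dosing by RT-PCR and capillary electrophoresis, with bidirectional fitting against DMSO.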
# [14] = biological target: Aryl hydrocarbon receptor (Homo sapiens) (UniProt P35869); experiment: ATG_Ahr_CIS: Attagene CIS-FACTORIAL HepG2 Assay for human Aryl Hydrocarbon Receptor (Ahr) (AID 2282930); details: HepG2 AhR cis-factorial reporter transcription; actives raise or lower the signal
# Outline: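 Following 24 h of chemical dosing, transfected HepG2 liver cells with cis-driven reporter units were lysed for RNA; reporter mRNA was quantified via RT-PCR and capillary electrophoresis, and responses fitted bidirectionally from DMSO.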
# [15] = ATG_AP_2_CIS: Attagene CIS-FACTORIAL HepG2 Assay for human Activator Protein 2 (AP-2) (AID 2282932); details: HepG2 AP-2 cis-reporter, Attagene transcription factor profiling; actives raise or lower the signal
# Outline: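 Bidirectional curve fitting against DMSO was applied to reporter mRNA signals from HepG2 cells 24 h after dosing. Cis-promoter reporter units, transiently transfected, were read by RT-PCR plus capillary electrophoresis.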
# [16] = ATG_BRE_CIS: Attagene CIS-FACTORIAL HepG2 Assay for human Bone Morphogenetic Protein (BMP) Response Element (BRE) (AID 2282933); details: HepG2 BMP response element reporter, Attagene transcription factor profiling; actives raise or lower the signal
# Outline: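 After a 24 h chemical treatment, transiently transfected HepG2 cells were lysed for RNA; reporter transcripts were quantified by fluorescent RT-PCR and capillary electrophoresis, normalised to DMSO.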
# [17] = APR_HepG2_CellLoss_72hr: Apredica 72-hour HepG2 Assay for Cell Loss (AID 2282915); details: high-content imaging
# Outline: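 HepG2 cells were exposed for 72 hr to compounds at 0.39–200 uM (ten concentrations, duplicate) in 0.5% v/v final DMSO. Nuclei were stained with Hoechst 33342 after 3.7% formaldehyde fixation, imaged at 20x, and counted; fits bidirectional versus DMSO.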
# [18] = ATG_DR4_LXR_CIS: Attagene CIS-FACTORIAL HepG2 Assay for human Liver X Receptor (LXR), DR4 submotif (AID 2282929); details: HepG2 Attagene DR4 cis-reporter, mRNA transcription; actives raise or lower the signal
# Outline: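 DR4 cis-reporter in HepG2, 24 h exposure. Detection: RT-PCR, 6-FAM labelling, CE fragment analysis. Endpoint fitted bidirectionally, DMSO = baseline.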
# [19] = ATG_AP_1_CIS: Attagene CIS-FACTORIAL HepG2 Assay for human Activator Protein 1 (AP-1) (AID 2282931); details: HepG2 Attagene cis-factorial AP-1 reporter mRNA; actives raise or lower the signal
# Outline: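 Cis-regulated reporter units transiently expressed in HepG2 report endogenous transcription-factor activity. Signal: reporter mRNA at 24 h, via RT-PCR and fluorescent capillary electrophoresis. Endpoint derived by bidirectional fitting, DMSO as negative control.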
# [20] = biological target: Retinoic acid receptor alpha (Homo sapiens) (UniProt P10276); experiment: ATG_DR5_RAR_CIS: Attagene CIS-FACTORIAL HepG2 Assay for human Retinoic Acid Receptor Alpha (RARE), DR5 submotif (AID 2282934); details: HepG2 Attagene cis-factorial RARE DR5 reporter, mRNA; actives raise or lower the signal;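 as to AC50: reporter responds to endogenous RAR alpha beta and gamma in HepG2 not RARA alone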
# Outline: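 Transfected HepG2 reporter cells are exposed to chemicals for 24 h. Then RNA is extracted and the DR5 element reporter transcript is measured by RT-PCR and capillary electrophoresis, with bidirectional curve fitting relative to DMSO.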
# Chain of Aryl hydrocarbon receptor (Homo sapiens) (P35869 whole entry, looked up): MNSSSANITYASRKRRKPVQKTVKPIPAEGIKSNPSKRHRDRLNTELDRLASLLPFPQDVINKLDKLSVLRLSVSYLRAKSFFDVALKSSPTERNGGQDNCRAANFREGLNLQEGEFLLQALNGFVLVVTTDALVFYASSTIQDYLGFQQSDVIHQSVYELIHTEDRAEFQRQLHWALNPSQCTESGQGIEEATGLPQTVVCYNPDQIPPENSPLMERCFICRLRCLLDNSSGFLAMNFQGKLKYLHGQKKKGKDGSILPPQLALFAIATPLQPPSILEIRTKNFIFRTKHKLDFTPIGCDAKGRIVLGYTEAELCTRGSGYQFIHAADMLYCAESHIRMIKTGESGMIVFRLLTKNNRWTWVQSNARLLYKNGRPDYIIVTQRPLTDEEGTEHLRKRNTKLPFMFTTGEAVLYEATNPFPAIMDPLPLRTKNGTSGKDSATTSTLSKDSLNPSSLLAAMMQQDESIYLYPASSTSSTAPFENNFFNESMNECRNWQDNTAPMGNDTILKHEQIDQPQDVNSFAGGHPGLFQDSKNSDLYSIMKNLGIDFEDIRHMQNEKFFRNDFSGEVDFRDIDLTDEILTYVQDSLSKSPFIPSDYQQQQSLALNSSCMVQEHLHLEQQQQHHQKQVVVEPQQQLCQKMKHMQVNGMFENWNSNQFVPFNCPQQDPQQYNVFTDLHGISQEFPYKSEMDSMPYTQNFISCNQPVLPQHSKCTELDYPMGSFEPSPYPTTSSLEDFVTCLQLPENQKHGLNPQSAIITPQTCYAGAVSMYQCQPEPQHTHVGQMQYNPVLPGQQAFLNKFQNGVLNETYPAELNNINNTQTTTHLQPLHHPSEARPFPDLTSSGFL
# Chain of Retinoic acid receptor alpha (Homo sapiens) (P10276 whole entry, looked up): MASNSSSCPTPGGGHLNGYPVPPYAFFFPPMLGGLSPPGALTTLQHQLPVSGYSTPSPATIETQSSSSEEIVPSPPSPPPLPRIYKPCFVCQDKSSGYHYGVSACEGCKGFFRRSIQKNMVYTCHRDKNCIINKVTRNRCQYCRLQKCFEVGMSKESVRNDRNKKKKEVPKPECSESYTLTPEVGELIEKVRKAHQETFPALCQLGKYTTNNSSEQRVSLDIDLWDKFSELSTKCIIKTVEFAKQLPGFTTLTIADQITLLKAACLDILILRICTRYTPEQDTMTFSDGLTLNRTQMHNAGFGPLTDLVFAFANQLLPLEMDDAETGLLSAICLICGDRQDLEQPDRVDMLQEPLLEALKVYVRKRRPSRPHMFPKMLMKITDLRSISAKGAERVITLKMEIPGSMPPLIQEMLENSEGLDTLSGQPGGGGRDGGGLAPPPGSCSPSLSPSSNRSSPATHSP
# Chain of CCAAT/enhancer-binding protein beta (Homo sapiens) (P17676 whole entry, looked up, the tested form may be a part): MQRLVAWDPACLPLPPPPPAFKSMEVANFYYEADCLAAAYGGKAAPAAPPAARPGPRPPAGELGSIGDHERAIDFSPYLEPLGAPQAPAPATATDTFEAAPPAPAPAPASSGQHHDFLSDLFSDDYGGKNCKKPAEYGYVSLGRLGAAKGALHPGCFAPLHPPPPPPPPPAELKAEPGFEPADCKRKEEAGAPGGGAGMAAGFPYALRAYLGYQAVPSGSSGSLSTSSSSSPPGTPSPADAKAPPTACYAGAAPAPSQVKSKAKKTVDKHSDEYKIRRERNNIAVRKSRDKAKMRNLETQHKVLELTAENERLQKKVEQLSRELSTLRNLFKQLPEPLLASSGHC
compound,measurement,setting,value
CC1=C(/C=C/C(C)=C/C=C/C(C)=C/C(=O)O)C(C)(C)CCC1,outcome,[1],inactive
same,outcome,[2],inactive
same,outcome,[3],inactive
same,outcome,[4],inactive
same,AC50,[5],86.8 µM (active)
same,outcome,[6],inactive
same,outcome,[7],inactive
same,outcome,[8],inactive
same,AC50,[9],79.9 µM (active)
same,outcome,[10],inactive
same,AC50,[11],52.4 µM (active) and 3.28 µM (active)
same,AC50,[12],6.62 µM (active) and 193 nM (active)
same,AC50,[13],75.8 µM (active)
same,outcome,[13],inactive
same,outcome,[14],inactive
same,outcome,[15],inactive
same,outcome,[16],inactive
CN(C)C=O,outcome,[17],inactive
same,outcome,[1],inactive
same,outcome,[2],inactive
same,outcome,[3],inactive
same,outcome,[4],inactive
same,outcome,[5],inactive
same,outcome,[6],inactive
same,outcome,[7],inactive
same,outcome,[8],inactive
same,outcome,[9],inactive
same,outcome,[11],inactive
same,outcome,[12],inactive
same,outcome,[13],inactive
same,outcome,[18],inactive
same,outcome,[14],inactive
same,outcome,[19],inactive
same,outcome,[15],inactive
same,outcome,[16],inactive
same,outcome,[20],inactive
Cc1oc(-c2ccccc2)nc1CCOc1ccc(C[C@H](Nc2ccccc2C(=O)c2ccccc2)C(=O)O)cc1,AC50,[17],53.3 µM (active)
same,AC50,[1],59 µM (active)
same,AC50,[2],120 µM (active)
same,AC50,[3],67.8 µM (active)
same,outcome,[4],inactive
same,AC50,[5],81.7 µM (active)
same,outcome,[6],inactive
same,outcome,[7],inactive
same,AC50,[8],95.7 µM (active)
same,outcome,[9],inactive
same,outcome,[10],inactive
same,outcome,[11],inactive
same,outcome,[12],inactive
same,outcome,[13],inactive
same,outcome,[14],inactive
same,outcome,[15],inactive
same,AC50,[16],11 µM (active)
same,outcome,[20],inactive
CCC(=C(c1ccc(O)cc1)c1ccc(OCCN(C)C)cc1)c1ccccc1,outcome,[17],inactive
same,outcome,[1],inactive
same,outcome,[2],inactive
same,outcome,[3],inactive
same,outcome,[4],inactive
same,outcome,[5],inactive
same,outcome,[6],inactive
same,outcome,[7],inactive
same,outcome,[9],inactive
same,outcome,[11],inactive
same,outcome,[12],inactive
same,AC50,[13],5.22 µM (active) and 7.1 µM (active)
same,outcome,[13],inactive
same,AC50,[18],9.72 µM (active) and 2.37 µM (active)
same,outcome,[18],inactive
same,outcome,[14],inactive
same,outcome,[19],inactive
same,outcome,[15],inactive
same,AC50,[16],10.5 µM (active)
same,outcome,[16],inactive
same,AC50,[20],11.1 µM (active)
same,outcome,[20],inactive
CN1CCN(c2ccccc2/C=C2\SCCN(c3ccc(Cl)c(Cl)c3)C2=O)CC1,AC50,[17],12.4 µM (active)
same,outcome,[1],inactive
same,outcome,[2],inactive
same,AC50,[3],4.25 µM (active)
same,AC50,[4],23.5 µM (active)
same,AC50,[5],32.7 µM (active)
same,AC50,[6],19.4 µM (active)
same,outcome,[7],inactive
same,outcome,[8],inactive
same,AC50,[9],109 µM (active)
same,outcome,[11],inactive
same,outcome,[12],inactive
same,outcome,[13],inactive
same,outcome,[18],inactive
same,outcome,[14],inactive
same,outcome,[15],inactive
same,outcome,[16],inactive
same,outcome,[20],inactive
